# Assay results reported in PubChem BioAssay (EPA / NIEHS).
# Inconclusive results are not listed. The source holds several records for some structures; these can differ, active in one and inactive in another. Activity calls are given as the source filed them. How the source made its calls: active means hit-call score of the fitted dose curve at least 0.9, where 1 is the maximum; inconclusive means response in the unintended direction; inactive means score below 0.9.
# Assays:
# [1] = biological target: Estrogen receptor (Homo sapiens) (UniProt P03372); assay: NVS_NR_hER: NovaScreen (NVS) Nuclear Receptor Binding Assay for human Estrogen Receptor (ER) (AID 2283348)
# Sequence of Estrogen receptor (Homo sapiens) (P03372 whole entry, looked up, the tested form may be a part): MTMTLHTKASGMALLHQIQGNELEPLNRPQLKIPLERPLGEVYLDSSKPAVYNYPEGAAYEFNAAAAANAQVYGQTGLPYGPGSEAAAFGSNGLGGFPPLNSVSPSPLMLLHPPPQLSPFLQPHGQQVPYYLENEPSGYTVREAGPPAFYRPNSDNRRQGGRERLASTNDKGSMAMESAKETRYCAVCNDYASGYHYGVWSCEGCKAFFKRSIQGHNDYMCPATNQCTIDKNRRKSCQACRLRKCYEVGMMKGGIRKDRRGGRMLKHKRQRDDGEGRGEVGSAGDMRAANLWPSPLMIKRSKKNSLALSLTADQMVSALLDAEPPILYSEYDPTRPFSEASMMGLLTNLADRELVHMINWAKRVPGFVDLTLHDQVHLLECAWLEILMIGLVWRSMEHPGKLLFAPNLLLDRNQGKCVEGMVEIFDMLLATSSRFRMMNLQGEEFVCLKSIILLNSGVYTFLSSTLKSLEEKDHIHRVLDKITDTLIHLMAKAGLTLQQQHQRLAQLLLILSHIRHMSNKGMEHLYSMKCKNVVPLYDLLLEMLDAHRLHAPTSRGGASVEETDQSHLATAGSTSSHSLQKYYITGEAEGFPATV
# Summary of the method: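 Cell-free radioligand binding with protein extracted from MCF7 cells; scintillation counting 18 hours after dosing. Loss of signal versus DMSO baseline read as displacement; primary single-concentration screen at 25 uM in duplicate, actives retested in concentration series.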
# [2] = biological target: Estrogen receptor (Homo sapiens) (UniProt P03372); assay: OT_ER_ERaERa_1440: Odyssey Thera (OT) 24-hour HEK293T Protein-Complementation Assay for Estrogen Receptor-alpha/-alpha Homodimer (AID 2283349);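 further: hits raise fluorescence above DMSO for agonists and antagonists alike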
# Summary of the method: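 Readout is the rise in mean fluorescence from reporter fragment complementation when ERα LBD (aa 310-547) units dimerize in HEK293T cells. Measured 24 h after dosing and analysed as increase over DMSO control.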
# [3] = biological target: Estrogen receptor (Homo sapiens) (UniProt P03372); assay: OT_ER_ERaERa_0480: Odyssey Thera (OT) 8-hour HEK293T Protein-Complementation Assay for Estrogen Receptor-alpha/-alpha Homodimer (AID 2283351);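 further: rise in fluorescence from reassembled reporter fragments on ERα LBD homodimer in nucleus or whole cell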
# Summary of the method: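 The readout is complementation of fragments fused to the human ER alpha ligand-binding domain (aa 310-547), stably expressed in HEK293T cells. After 8 h of exposure, the increase in nuclear/cytoplasmic fluorescence was measured by laser scanning cytometry and fitted relative to DMSO.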
# [4] = biological target: Estrogen receptor (Homo sapiens) + Estrogen receptor beta (Homo sapiens) (UniProt P03372+Q92731); assay: OT_ER_ERaERb_0480: Odyssey Thera (OT) 8-hour HEK293T Protein-Complementation Assay for Estrogen Receptor-alpha/-beta Heterodimer (AID 2283352)
# Sequence of Estrogen receptor (Homo sapiens) + Estrogen receptor beta (Homo sapiens) (P03372 whole entry, looked up, the tested form may be a part): as above
# Sequence of Estrogen receptor (Homo sapiens) + Estrogen receptor beta (Homo sapiens) (Q92731 whole entry, looked up, the tested form may be a part): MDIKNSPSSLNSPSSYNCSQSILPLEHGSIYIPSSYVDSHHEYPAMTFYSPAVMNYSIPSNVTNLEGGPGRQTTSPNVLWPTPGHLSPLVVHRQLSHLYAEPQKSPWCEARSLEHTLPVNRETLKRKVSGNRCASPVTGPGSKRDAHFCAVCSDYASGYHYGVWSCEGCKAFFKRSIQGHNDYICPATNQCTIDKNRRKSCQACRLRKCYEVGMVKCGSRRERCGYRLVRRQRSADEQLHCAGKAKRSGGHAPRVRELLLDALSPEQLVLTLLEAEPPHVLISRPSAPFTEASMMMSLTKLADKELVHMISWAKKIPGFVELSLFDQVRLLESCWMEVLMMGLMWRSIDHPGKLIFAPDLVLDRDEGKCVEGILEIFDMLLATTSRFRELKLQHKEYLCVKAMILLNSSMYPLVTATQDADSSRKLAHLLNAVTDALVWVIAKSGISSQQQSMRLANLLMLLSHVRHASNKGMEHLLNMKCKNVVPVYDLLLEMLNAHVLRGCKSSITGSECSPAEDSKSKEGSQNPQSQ
# Summary of the method: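 Human HEK293T cells were treated for 8 hours and receptor heterodimerisation was detected through reconstitution of a fluorescent reporter split between ER-alpha and ER-beta ligand-binding domains. Activity was analysed as gain of signal against DMSO.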
# [5] = biological target: chimpanzee Androgen Receptor (AR), AR (gene 747460) (UniProt O97775); assay: NVS_NR_cAR: NovaScreen (NVS) Nuclear Receptor Binding Assay for chimpanzee Androgen Receptor (AR) (AID 2283346);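 further: radioligand displacement from AR measured by scintillation counting in a cell-free assay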
# Sequence of chimpanzee Androgen Receptor (AR), AR (gene 747460) (O97775 whole entry, looked up): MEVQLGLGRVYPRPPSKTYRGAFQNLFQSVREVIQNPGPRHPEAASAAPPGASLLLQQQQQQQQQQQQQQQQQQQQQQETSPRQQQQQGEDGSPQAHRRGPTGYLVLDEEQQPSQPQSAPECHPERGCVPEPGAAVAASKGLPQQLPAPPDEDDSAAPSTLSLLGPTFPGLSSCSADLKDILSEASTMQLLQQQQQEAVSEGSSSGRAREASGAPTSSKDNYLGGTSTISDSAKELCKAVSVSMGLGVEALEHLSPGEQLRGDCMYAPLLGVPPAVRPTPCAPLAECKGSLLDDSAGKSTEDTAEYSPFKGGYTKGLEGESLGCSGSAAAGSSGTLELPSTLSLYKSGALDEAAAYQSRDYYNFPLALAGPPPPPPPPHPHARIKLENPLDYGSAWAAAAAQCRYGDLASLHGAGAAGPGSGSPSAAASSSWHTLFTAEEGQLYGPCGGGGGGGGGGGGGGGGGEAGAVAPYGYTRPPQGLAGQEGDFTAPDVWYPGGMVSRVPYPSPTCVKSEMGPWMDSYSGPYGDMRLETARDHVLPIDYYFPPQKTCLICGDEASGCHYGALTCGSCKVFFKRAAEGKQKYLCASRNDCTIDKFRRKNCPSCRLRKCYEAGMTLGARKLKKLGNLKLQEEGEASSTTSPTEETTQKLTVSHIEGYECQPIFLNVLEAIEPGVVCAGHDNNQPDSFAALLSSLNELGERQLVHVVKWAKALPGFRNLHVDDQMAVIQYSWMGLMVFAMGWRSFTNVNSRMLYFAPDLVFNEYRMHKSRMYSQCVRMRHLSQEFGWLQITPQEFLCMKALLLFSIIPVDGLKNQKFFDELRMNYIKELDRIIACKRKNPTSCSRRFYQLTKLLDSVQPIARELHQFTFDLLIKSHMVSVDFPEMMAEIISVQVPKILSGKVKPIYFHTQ
# Summary of the method: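 Cell-free radioligand displacement using receptor protein extracted from Sf9/Sf21 cells; bound radioligand measured by scintillation counting 72 hours after chemical dosing. Loss of signal versus DMSO baseline indicates binding; primary screen single-concentration in duplicate at 25 uM, actives followed in concentration series.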
# [6] = biological target: Androgen Receptor/SRC-1 Co-activator, AR (gene 367) (UniProt P10275); assay: OT_AR_ARSRC1_0960: Odyssey Thera (OT) 16-hour HEK293T Protein-Complementation Assay for Androgen Receptor/SRC-1 Co-activator (AID 2283353);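 further: actives raise the signal above DMSO so potency reflects increased AR and SRC-1 complex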
# Sequence of Androgen Receptor/SRC-1 Co-activator, AR (gene 367) (P10275 whole entry, looked up, the tested form may be a part): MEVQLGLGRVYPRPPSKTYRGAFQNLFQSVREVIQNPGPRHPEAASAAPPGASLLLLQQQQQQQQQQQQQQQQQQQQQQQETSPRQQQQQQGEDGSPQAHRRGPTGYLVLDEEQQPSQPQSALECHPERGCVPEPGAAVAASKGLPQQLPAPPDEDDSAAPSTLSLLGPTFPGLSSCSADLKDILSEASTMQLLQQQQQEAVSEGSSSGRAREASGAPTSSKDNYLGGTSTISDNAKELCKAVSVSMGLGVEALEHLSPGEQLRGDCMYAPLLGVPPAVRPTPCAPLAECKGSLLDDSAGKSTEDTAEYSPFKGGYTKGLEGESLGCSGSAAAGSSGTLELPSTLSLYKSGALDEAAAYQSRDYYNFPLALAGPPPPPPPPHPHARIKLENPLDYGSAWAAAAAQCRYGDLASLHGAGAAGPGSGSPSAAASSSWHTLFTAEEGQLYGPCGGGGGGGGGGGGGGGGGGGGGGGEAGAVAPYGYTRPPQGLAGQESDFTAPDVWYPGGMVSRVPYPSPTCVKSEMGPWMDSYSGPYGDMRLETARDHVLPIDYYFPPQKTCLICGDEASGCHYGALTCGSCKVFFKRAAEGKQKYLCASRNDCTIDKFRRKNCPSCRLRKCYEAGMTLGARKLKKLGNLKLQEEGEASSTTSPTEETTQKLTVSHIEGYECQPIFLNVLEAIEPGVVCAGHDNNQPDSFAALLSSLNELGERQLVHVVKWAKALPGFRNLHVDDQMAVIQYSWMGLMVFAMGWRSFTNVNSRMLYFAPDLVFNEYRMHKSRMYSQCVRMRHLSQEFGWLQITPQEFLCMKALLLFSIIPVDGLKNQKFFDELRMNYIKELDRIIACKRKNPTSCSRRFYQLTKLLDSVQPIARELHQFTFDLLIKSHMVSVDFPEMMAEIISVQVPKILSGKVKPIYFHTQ
# Summary of the method: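 HEK293T cells stably expressing AR and SRC-1 fused to Venus YFP fragments, imaged 16 h after dosing. Nuclear/cytoplasmic fluorescence ratio at 488 nm from at least 400 cells per image; gain of signal relative to DMSO.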
# [7] = biological target: Androgen Receptor/SRC-1 Co-activator, AR (gene 367) (UniProt P10275); assay: OT_AR_ARSRC1_0480: Odyssey Thera (OT) 8-hour HEK293T Protein-Complementation Assay for Androgen Receptor/SRC-1 Co-activator (AID 2283354);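 further: hits raise the complementation signal above DMSO so AC50 marks enhancers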
# Summary of the method: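 HEK293T cells stably expressing AR and SRC-1 fused to split Venus YFP fragments via (Gly4Ser)2 linkers were read 8 h after compound dosing. Complementation was imaged at 488 and 635nm, and nuclear/cytoplasmic fluorescence ratio (488nm) was taken over ≥400 cells; gain-of-signal versus DMSO.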
smiles,measurement,setting,value
CN(C)c1ccc(C=O)cc1,outcome,[1],inactive
O=C(O)CS,outcome,[2],inactive
c1coc(CNc2ncnc3nc[nH]c23)c1,outcome,[2],inactive
CC12CCC(C1)C(C)(C)C2O (configuration not stated),outcome,[1],inactive
same,outcome,[2],inactive
same,outcome,[3],inactive
same,outcome,[4],inactive
CC(C)CCCC(C)(C)O,outcome,[5],inactive
same,outcome,[2],inactive
same,outcome,[3],inactive
CC/C(=C(\c1ccccc1)c1ccc(OCCN(C)C)cc1)c1ccccc1,AC50,[5],19.4 µM (active)
same,outcome,[5],inactive
CCCCC/C=C\C=C\C(=O)OCC,AC50,[1],42.7 µM (active)
same,outcome,[2],inactive
same,outcome,[3],inactive
same,outcome,[4],inactive
OC[C@@H](O)[C@H](O)[C@@H](O)[C@@H](O)CO,outcome,[5],inactive
same,outcome,[2],inactive
CCCCCCCCCCO[C@@H]1O[C@H](CO)[C@@H](O)[C@H](O)[C@H]1O,outcome,[5],inactive
same,outcome,[2],inactive
CC(O)CNCC(C)O (configuration not stated),AC50,[2],18 µM (active)
CCCCCC1CCC(=O)O1 (configuration not stated),outcome,[2],inactive
same,outcome,[3],inactive
same,outcome,[4],inactive
O=C(O)C1=NN(c2ccc(S(=O)(=O)O)cc2)C(=O)C1,outcome,[2],inactive
same,outcome,[3],inactive
CC(C)N(c1ccccc1)C(C)C,outcome,[2],inactive
same,outcome,[3],inactive
same,outcome,[4],inactive
COC(=O)c1ccc(C(=O)OC)cc1,outcome,[2],inactive
same,outcome,[3],inactive
same,outcome,[4],inactive
C=C(C)C(=O)OCCC(C)OC(=O)C(=C)C (configuration not stated),outcome,[2],inactive
same,outcome,[3],inactive
CCCCCCCC(=O)N(C)C,outcome,[2],inactive
same,outcome,[3],inactive
CCCC1CCC(=O)CC1,outcome,[2],inactive
same,outcome,[3],inactive
same,outcome,[4],inactive
NC(=O)c1cccnc1,outcome,[2],inactive
same,outcome,[3],inactive
CCCCOCCOCCOCCO,outcome,[2],inactive
same,outcome,[3],inactive
C=C(C)C(N)=O,outcome,[2],inactive
same,outcome,[3],inactive
CCCC[N+](C)(CCCC)CCCC,outcome,[2],inactive
same,outcome,[3],inactive
OCC=Cc1ccccc1,outcome,[2],inactive
same,outcome,[3],inactive
same,outcome,[4],inactive
CC(=O)C1=C(C)[C@@H]2C[C@@]3(C1)[C@H](C)CC[C@H]3C2(C)C,AC50,[2],72.1 µM (active)
same,AC50,[3],21.6 µM (active)
same,AC50,[4],12.4 µM (active)
CCCCCCCCOS(=O)(=O)O,outcome,[2],inactive
same,outcome,[3],inactive
O=C(O)c1ccccc1O,outcome,[2],inactive
same,outcome,[3],inactive
O=C(OCc1ccccc1)c1ccccc1O,outcome,[2],inactive
same,AC50,[3],63 µM (active)
same,AC50,[4],46 µM (active)
COc1ccc2[nH]cc(CCNC(C)=O)c2c1,outcome,[2],inactive
same,outcome,[3],inactive
same,outcome,[4],inactive
CC(C)(C)C1CCC(O)CC1 (configuration not stated),outcome,[2],inactive
same,outcome,[3],inactive
same,outcome,[4],inactive
CC1=CCC(=C(C)C)CC1,outcome,[2],inactive
same,outcome,[3],inactive
CC(=O)Nc1cc(S(=O)(=O)O)cc2cc(S(=O)(=O)O)c(N=Nc3ccccc3)c(O)c12,outcome,[2],inactive
same,outcome,[3],inactive
same,outcome,[4],inactive
O=Cc1ccccc1O,AC50,[2],92 µM (active)
same,outcome,[3],inactive
CCCCCCCCOC(C)=O,outcome,[2],inactive
same,outcome,[3],inactive
C1=COCCC1,outcome,[2],inactive
same,outcome,[3],inactive
CN(C)C,outcome,[2],inactive
same,outcome,[3],inactive
same,outcome,[4],inactive
COC(=O)C(C)Oc1ccc(Oc2ncc(C(F)(F)F)cc2Cl)cc1 (configuration not stated),outcome,[2],inactive
same,outcome,[3],inactive
CCCCC(CC)COCCO (configuration not stated),outcome,[2],inactive
same,outcome,[3],inactive
same,outcome,[4],inactive
CCCC(O)C(CC)CO (configuration not stated),outcome,[2],inactive
same,outcome,[3],inactive
same,outcome,[4],inactive
CC(=O)Oc1c(C)c(C)c2c(c1C)CC[C@@](C)(CCC[C@H](C)CCC[C@H](C)CCCC(C)C)O2,outcome,[2],inactive
same,outcome,[3],inactive
CCC(C)C1CCCCC1=O (configuration not stated),outcome,[2],inactive
same,outcome,[3],inactive
CCC(C)(CCCC(C)C)OC(C)=O (configuration not stated),outcome,[2],inactive
same,outcome,[3],inactive
same,outcome,[4],inactive
CNC(=C[N+](=O)[O-])NCCSCc1ccc(CN(C)C)o1,outcome,[2],inactive
same,outcome,[3],inactive
same,outcome,[4],inactive
CN(C)C(=O)Nc1ccccc1,outcome,[2],inactive
same,outcome,[4],inactive
CCCCN(CCCC)CCCCCCN(CCCC)CCCC,outcome,[2],inactive
same,outcome,[4],inactive
c1ccc2scnc2c1,outcome,[2],inactive
same,outcome,[4],inactive
COc1cc(OC)c2ccc(=O)oc2c1,outcome,[2],inactive
same,outcome,[4],inactive
same,outcome,[6],inactive
same,outcome,[7],inactive
CCCCOCCOCCO,outcome,[2],inactive
same,outcome,[4],inactive
CC(C)C(=O)c1ccccc1,outcome,[2],inactive
same,outcome,[4],inactive
CC1COC(=O)O1 (configuration not stated),outcome,[2],inactive
same,outcome,[3],inactive
same,outcome,[4],inactive
same,outcome,[6],inactive
same,outcome,[7],inactive
C=CCCCCCCCCC(=O)OCC,outcome,[2],inactive
same,outcome,[4],inactive
CCCc1ccc(N)cc1,outcome,[2],inactive
same,outcome,[4],inactive
CC(CCO)CC(C)(C)C (configuration not stated),outcome,[2],inactive
same,outcome,[3],inactive
same,outcome,[4],inactive
same,outcome,[6],inactive
same,outcome,[7],inactive
CCO[Si](CC)(OCC)OCC,outcome,[2],inactive
same,outcome,[4],inactive
same,outcome,[6],inactive
same,outcome,[7],inactive
CCC(C)COC(=O)CC(C)C (configuration not stated),outcome,[2],inactive
same,outcome,[3],inactive
same,outcome,[4],inactive
CC(=O)OC(C)(C)C,outcome,[2],inactive
same,outcome,[4],inactive
CCCCCCCCCCOC(=O)c1ccccc1C(=O)OCCCCCCCC,outcome,[2],inactive
same,outcome,[3],inactive
same,outcome,[4],inactive
same,outcome,[6],inactive
same,outcome,[7],inactive
CC(=O)N(C)C,outcome,[2],inactive
same,outcome,[3],inactive
same,outcome,[6],inactive
FC(F)(F)c1ccc(Cl)c(Cl)c1,AC50,[2],12 µM (active)
same,outcome,[4],inactive
same,outcome,[6],inactive
same,outcome,[7],inactive
